In all, about 310,000 compounds went through this assay and about 14,000 (4.5%) showed an effect of 50% or more. Effects have a minus sign here. This is one part of a sample in which strong results are shown more often than they occur.
What follows are compounds tested against human ether-à-go-go-related gene (hERG) potassium channel (human, UniProt Q12809) (assay: primary screen, population patch clamp on CHO cells stably expressing hERG; higher = less effect of the substance).
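Note: peak tail current of the secondary pulse compared with the same well before compound.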

Chain of human ether-à-go-go-related gene (hERG) potassium channel (Q12809 whole entry, looked up): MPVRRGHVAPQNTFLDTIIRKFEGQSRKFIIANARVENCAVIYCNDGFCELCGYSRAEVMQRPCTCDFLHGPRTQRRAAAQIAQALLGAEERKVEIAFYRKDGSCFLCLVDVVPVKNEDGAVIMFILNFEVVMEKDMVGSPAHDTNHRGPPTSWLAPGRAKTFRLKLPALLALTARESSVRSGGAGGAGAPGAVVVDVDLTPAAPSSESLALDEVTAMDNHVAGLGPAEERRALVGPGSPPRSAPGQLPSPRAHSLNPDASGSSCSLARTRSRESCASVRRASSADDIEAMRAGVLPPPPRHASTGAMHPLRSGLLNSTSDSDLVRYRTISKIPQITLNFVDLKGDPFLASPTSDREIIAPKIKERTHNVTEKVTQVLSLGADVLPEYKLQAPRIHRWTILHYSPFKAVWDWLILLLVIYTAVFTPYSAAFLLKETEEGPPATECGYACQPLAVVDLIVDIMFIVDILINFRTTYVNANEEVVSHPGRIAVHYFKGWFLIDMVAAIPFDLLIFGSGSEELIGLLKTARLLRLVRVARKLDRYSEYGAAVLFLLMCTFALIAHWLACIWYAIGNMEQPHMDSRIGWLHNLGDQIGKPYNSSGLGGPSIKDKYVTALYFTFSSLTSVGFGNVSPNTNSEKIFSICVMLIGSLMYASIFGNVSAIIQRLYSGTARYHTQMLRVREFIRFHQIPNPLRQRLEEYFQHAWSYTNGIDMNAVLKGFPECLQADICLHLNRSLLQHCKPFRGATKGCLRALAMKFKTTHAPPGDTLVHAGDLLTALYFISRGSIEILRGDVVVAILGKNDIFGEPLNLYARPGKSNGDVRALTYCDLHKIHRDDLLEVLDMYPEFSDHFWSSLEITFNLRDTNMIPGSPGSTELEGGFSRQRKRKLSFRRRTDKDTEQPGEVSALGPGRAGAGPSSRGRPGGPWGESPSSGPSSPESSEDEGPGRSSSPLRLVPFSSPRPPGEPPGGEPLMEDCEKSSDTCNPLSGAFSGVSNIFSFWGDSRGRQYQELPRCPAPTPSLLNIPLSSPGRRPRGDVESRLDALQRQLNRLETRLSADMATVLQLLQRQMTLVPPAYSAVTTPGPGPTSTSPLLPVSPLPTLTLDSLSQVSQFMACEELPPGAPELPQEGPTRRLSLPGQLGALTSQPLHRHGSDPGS

Compound | hERG current change (%, negative = inhibition) at 10uM [%]
CCC(=O)N1CCN(c2ccc(Cl)cc2NC(=O)Cc2ccc(Cl)cc2)CC1 | -54.5
COc1ccc(N2CC(C(=O)N3CCN(c4ccccc4)CC3)CC2=O)cc1 (centres unmarked) | -41.6
CC1CCCN(C(=O)Nc2cccc(NC(=O)N3CCCC(C)C3C)c2)C1C (centres unmarked) | 0.168
CCCN(CCC)Cc1c(C(=O)OCC)nnn1-c1nonc1N | -12.7
O=C(CCNC(=O)c1ccccc1)NCCCc1ccccc1 | 6.54
N=c1c(C(=O)NCc2ccc(F)cc2)cc2c(=O)n3ccccc3nc2n1Cc1ccco1 | -77.8
Cn1nnnc1SCC(=O)Nc1ccc(N2CCOCC2)cc1 | 5.57
COc1cc(/C=C2/SC(=O)NC2=O)ccc1OC(=O)c1ccco1 | -0.00422
O=C(Cn1cc(C(=O)C2CC2)c2ccccc21)Nc1ccc(F)cc1 | -20.5
O=C(C1COc2ccccc2O1)N1CCN(c2nc3ccc([N+](=O)[O-])cc3s2)CC1 (centres unmarked) | -29.8
O=C(O)/C=C\C(=O)Nc1ccc(N2CCN(c3cccc(Cl)c3)CC2)cc1 | 10.2
CCOC(=O)Cn1c(COc2ccccc2OC)[n+](C)c2ccccc21 | 7.4
CC(=O)Nc1ccccc1C(=O)OCc1ccccc1F | 3.58
N#CCCn1cc(C(=O)Nc2ccc([N+](=O)[O-])cc2)c(-c2cccs2)n1 | -59.7
CCOC(=O)C1(CCOc2ccccc2)CCN(Cc2cccc(F)c2)CC1 | -65.4
COc1ccc(NC(=S)NCc2ccco2)cc1 | 9.23
O=C(COc1ccc2ccccc2c1)NNC(=O)c1ccc([N+](=O)[O-])cc1 | -1.08
Cc1cccc(C)c1OCc1cc(C(=O)N2CCCCCCC2)no1 | -0.442
CCOC(=O)c1ccc(S(=O)(=O)NC2CCCCCCC2)n1C | -12.4
COc1ccc(CNC(=O)CN2C(=O)C3C4C=CC(C4)C3C2=O)cc1 (centres unmarked) | 19.2
Cc1c(C(C)NC(=O)c2cc(COc3cccc4cnccc34)on2)cnn1C (centres unmarked) | -55.6
CN(Cc1cccc(F)c1)C(=O)c1cc(S(=O)(=O)N2CCOCC2)ccc1N1CCCC1 | -24.5

Compound | hERG current change (%, negative = inhibition) at 10uM [%]
O=C(CSc1ncccn1)N1CCN(Cc2ccccc2)CC1 | 9.31
N#CCCN1CCN(Cc2cc(-c3ccccc3)ccc2O)CC1 | -48.8
COc1cc(C2NC(=O)c3ccccc3O2)cc(OC)c1OC (centres unmarked) | -9.55
COc1ccccc1NC(=O)c1ccc(NC(=O)COC(=O)CC(NC(=O)c2ccccc2Cl)c2ccccc2)cc1 (centres unmarked) | 6.73
COc1ccc(C(CNC(=O)c2ccco2)N2CCCC2)cc1 (centres unmarked) | -7.05
COc1cc(CNCc2cccs2)ccc1OCc1ccccc1.Cl | -31.8
NC1=NC[C@@H](Cc2ccc(O)cc2)N1CCCCC1CCCCC1 | -18.6
CCN1CCN(c2cc3c(nn2)Oc2ccccc2N3C)CC1 | -41.1
CCN1CCN(C(c2ccc(F)cc2)c2nnnn2Cc2ccc3c(c2)OCO3)CC1.Cl (centres unmarked) | -44
COc1cc(OC)c(/C=N/n2c(C3CCCCC3)n[nH]c2=S)c(OC)c1 | 22.6
CO[C@@H]1[C@@H](O[C@@H]2O[C@H](C)[C@@H](O[C@H]3C[C@@](C)(OC(=O)CC(C)C)[C@@H](O)[C@H](C)O3)[C@H](N(C)C)[C@H]2O)[C@@H](CC=O)C[C@@H](C)[C@@H](O)C=CC=CC[C@@H](C)OC(=O)C[C@H]1OC(C)=O | -6.51
COc1ccc(-c2oc3ncn(CCN4CCOCC4)c(=N)c3c2-c2ccc(OC)cc2)cc1 | -70.3
CC(C)CCn1c(SCC(=O)Nc2ccccc2C(F)(F)F)nc2nccnc2c1=O | -21.6
CCOC(=O)c1c(O)c2ccccc2n(C)c1=O | 27.7
Cc1nnc2ccc(-c3cccc(NC(=O)Cc4cccs4)c3)nn12 | -25.9
CN1CCc2nc3sc(C(=O)NC4CC4)c(N)c3cc2C1 | 9.22
CCCOc1ccc(CN(CCO)CCO)cc1C(=O)OC | 6.82
O=S1(=O)CCN(OCc2ccc(F)cc2Cl)CC1 | 34.4
CCOC(=O)CSc1nc2ccccc2c(=O)n1-c1ccc(C)cn1 | 0.327
COCCCNC(=O)c1cc2c(-c3cccc(OC)c3)nn(C)c2s1 | -5.59
CC1CCN(S(=O)(=O)c2ccc3ncn(CC(=O)N(C)C4CCCCC4)c(=O)c3c2)CC1 | -22.2
CN1CCN(C(=O)C2=C[C@@H](C3CCCCC3)C[C@@H](OCc3ccc(CO)cc3)O2)CC1 | -13.6

Compound | hERG current change (%, negative = inhibition) at 10uM [%]
CCN(CC)S(=O)(=O)c1cc(NC(=O)Cc2n[nH]c(=O)c3ccccc23)ccc1C | -21.2
Cc1ccc(SCC(=O)OCC(=O)N(C)CC(=O)Nc2ccc(F)cc2)cc1C | -38.7
Cc1cccn2c(=O)c3cc(C(=O)O)n(C)c3nc12 | 6.65
CCN(CC(=O)NCc1cccs1)S(=O)(=O)c1cccc(C(C)=O)c1 | 0.039
CC1=CC(=O)CC(C)(C)C1(O)/C=C/C(C)=C/C(=O)O (centres unmarked) | 5.43
CCOC(=O)CNC(=O)N1CCCC(C(=O)c2cc(C)c(OC)c(C)c2)C1 (centres unmarked) | 9.16
O=C(Nc1cc(S(=O)(=O)N2CCOCC2)ccc1Oc1ccc(F)cc1)C1=COCCO1 | -69.8
Cc1sc2ncnc(NCc3cccnc3)c2c1C | -55
CCOC(=O)C(O)(c1ccc(NC(=S)NC(=O)c2ccc(Cl)cc2Cl)c(C)c1)C(F)(F)F (centres unmarked) | 27.4
Cc1cccc2c1-c1sc(C(=O)N3CCCCC3)cc1CO2 | -18.6
CC(C)c1c(C(=O)N/N=C/c2ccc(-c3ccccc3)cc2)nnn1-c1nonc1N | 26.6
CC(=O)c1cccc(NC(=O)CSc2nc(=O)n(CCCN3CCOCC3)c3c2CCC3)c1 | -29.1
O=C(c1cccc(Cl)c1)N1CCC(=O)N(C(COCc2ccccc2)Cc2ccccc2)CC1 (centres unmarked) | -51.9
Cc1ccccc1N1CCN(CC(=O)Nc2ccccc2C(=O)NC2CC2)CC1 | -62.4
COc1ccccc1CNC(=O)CCc1cn(C)c2ccccc12 | -2.68
Cc1nc(CCNC(=O)CC2C(=O)NCCN2Cc2ccoc2)nc2c1CCCC2 (centres unmarked) | -36.7
CC(=O)Nc1ccccc1OCC(=O)NC1CCCCC1C (centres unmarked) | 8.59
O=C(CN1C(=O)S/C(=C\c2ccccc2F)C1=O)NCCCn1ccnc1 | -9.34
O=C(C[n+]1cccc(C(=O)Nc2ccccc2)c1)c1ccc([N+](=O)[O-])cc1.[Br-] | -73.1
CNC(=O)NC(=O)C(C)OC(=O)c1cc2c(s1)CCCCC2 (centres unmarked) | -7.89
COc1ccc(/C=C/C(=O)NC(=S)NNC(=O)c2ccco2)cc1 | 13.8
Cc1ccc(C(=O)N/C(=C\c2cccnc2)C(=O)N2CCCC2)cc1 | -1.72

Compound | hERG current change (%, negative = inhibition) at 10uM [%]
OCCOCCn1c(CCNc2nc(-c3ccc(F)cc3)cs2)nc2cc(C(F)(F)F)ccc21 | -61.1
Cc1ccc(S(=O)(=O)N2CCOCC2)cc1NC(=O)CSc1nnc(C2CC2)n1C1CC1 | -7.36
CC1CC(C)CN(CCCNC(=O)CCC(=O)N2CC(C)Oc3ccccc32)C1 (centres unmarked) | -32.2
Cc1cc2cc(CNC(=O)c3ccc4c(c3)OCO4)ccc2[nH]1 | -1.85
CCN(CC)CCN(C(=O)c1ccc2ccccc2c1)c1nc2ccc(OC)cc2s1.Cl | -30
CC(C)(C)C(=O)N1CCN(c2ccc(NC(=O)c3ccc([N+](=O)[O-])o3)cc2)CC1 | 10.2
CC(C)(C)c1ccc(S(=O)(=O)NCc2ccc(C(=O)NCC3CCCO3)cc2)cc1 (centres unmarked) | 13.8
COc1ccc(NC(C)=[N+](C)CCNS(=O)(=O)c2ccc(Cl)cc2)cc1.[I-] | -70.2
N/C(=N\OC(=O)c1ccc(Cl)c(Cl)c1)c1ccccn1 | 3.76
CC(C)(C)c1ccc(OCC(O)CN2CCN(C(=O)c3ccccc3)CC2)cc1.O=C(O)C(=O)O (centres unmarked) | -50.7
COc1cccc(CNC(=O)CCC2CCCN(C(=O)c3ccoc3)C2)c1 (centres unmarked) | 24.9
CN(CCNC(=O)c1ccc(CS(=O)(=O)c2c(Cl)cccc2Cl)o1)CCc1ccccc1 | -70
Nc1nnc(SCC(=O)Nc2ccccc2N2CCOCC2)s1 | 3.88
C/C(Cl)=C/Cn1c(NCCN(C)C)nc2c1c(=O)n(C)c(=O)n2C | -26.9
CC(=O)c1ccc(NC(=S)NNC(=O)c2ccccc2[N+](=O)[O-])cc1 | 20
O=C(NNc1cc(Cl)ccc1Cl)c1cccs1 | 7.63
CCn1cc(CN2CCC(n3nccc3NC(=O)c3ccccc3C)CC2)cn1 | -58.2
CCCCn1c(N)c(N(CCOC)C(=O)CSCc2cccc(C)c2)c(=O)[nH]c1=O | 9.08
CCCCn1c(N)c(N(CC(C)C)C(=O)CSC(C)C(=O)Nc2cc(C)on2)c(=O)[nH]c1=O (centres unmarked) | 9.14
Cc1sc2ncnc(NCC(c3ccco3)N3CCCC3)c2c1C (centres unmarked) | -51.5

Reference: publication PMC4336329 (PLoS ONE, 2015)
